Reference: PubChem BioAssay AID1159580 (chemical genetic matrix, 2015)
The whole screen tested about 5,500 compounds, of which about 2,000 (36%) were called active. Inconclusive results (about 18%) are left out. Rule as the data show it: active = normalized growth mostly below about 0.91 (no sharp cut-off); inconclusive = no clear call, values can overlap the other calls; inactive = mostly above about 0.92. The list shows a part of the results.

Experiment: chemical genetic growth profiling, strain panel (AID 1159580);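 also: tested at 20 µM; growth read once vehicle control cultures reached saturation at 30 °C; 1 = growth at the plate median or of vehicle wells; lower values mean less growth of the strain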
Conditions: S. cerevisiae deletion strains, growth OD
[1] = locus YAR019C, strain CDC15, stronger effect = lower value
[2] = locus YBL105C, strain PKC1, stronger effect = lower value
[3] = locus YBR135W, strain CKS1, stronger effect = lower value
[4] = locus YBR136W, strain MEC1, stronger effect = lower value
[5] = locus YBR160W, strain CDC28, stronger effect = lower value
[6] = locus YDL017W, strain CDC7, stronger effect = lower value
[7] = locus YDL028C, strain MPS1, stronger effect = lower value
[8] = locus YDL101C, strain DUN1, stronger effect = lower value
[9] = locus YDL108W, strain KIN28, stronger effect = lower value
[10] = locus YDL132W, strain cdc53, stronger effect = lower value
[11] = locus YDL214C, strain PRR2, stronger effect = lower value
[12] = locus YDR052C, strain DBF4, stronger effect = lower value
[13] = locus YDR054C, strain cdc34, stronger effect = lower value
[14] = locus YDR226W, strain ADK1, stronger effect = lower value
[15] = locus YDR477W, strain SNF1, stronger effect = lower value
[16] = locus YER123W, strain YCK3, stronger effect = lower value
[17] = locus YER133W, strain GLC7, stronger effect = lower value
[18] = locus YFL009W, strain cdc4, stronger effect = lower value
[19] = locus YFL029C, strain CAK1, stronger effect = lower value
[20] = locus YFR003C, strain YPI1, stronger effect = lower value
[21] = locus YFR019W, strain FAB1, stronger effect = lower value
[22] = locus YFR028C, strain CDC14, stronger effect = lower value
[23] = locus YGR040W, strain KSS1, stronger effect = lower value
[24] = locus YGR052W, strain FMP48, stronger effect = lower value
[25] = locus YGR092W, strain DBF2, stronger effect = lower value
[26] = locus YHR030C, strain SLT2, stronger effect = lower value
[27] = locus YHR079C, strain IRE1, stronger effect = lower value
[28] = locus YHR082C, strain KSP1, stronger effect = lower value
[29] = locus YHR205W, strain SCH9, stronger effect = lower value
[30] = locus YIL147C, strain SLN1, stronger effect = lower value
[31] = locus YJL095W, strain BCK1, stronger effect = lower value
[32] = locus YJL128C, strain PBS2, stronger effect = lower value
[33] = locus YJL157C, strain FAR1, stronger effect = lower value
[34] = locus YJR016C, strain ILV3, stronger effect = lower value
[35] = locus YJR066W, strain TOR1 (second series), stronger effect = lower value
[36] = locus YJR066W, strain TOR1, stronger effect = lower value
[37] = locus YKL048C, strain ELM1, stronger effect = lower value
[38] = locus YKL067W, strain YNK1, stronger effect = lower value
[39] = locus YKL101W, strain HSL1, stronger effect = lower value
[40] = locus YKL193C, strain SDS22, stronger effect = lower value
[41] = locus YKL203C, strain TOR2, stronger effect = lower value
[42] = locus YLR113W, strain HOG1, stronger effect = lower value
[43] = locus YLR133W, strain CKI1, stronger effect = lower value
[44] = locus YLR403W, strain SFP1, stronger effect = lower value
[45] = locus YML070W, strain DAK1, stronger effect = lower value
[46] = locus YMR001C, strain CDC5, stronger effect = lower value
[47] = locus YMR205C, strain PFK2 (second series), stronger effect = lower value
[48] = locus YMR277W, strain FCP1, stronger effect = lower value
[49] = locus YNL006W, strain LST8, stronger effect = lower value
[50] = locus YNL020C, strain ARK1, stronger effect = lower value
[51] = locus YNL161W, strain CBK1, stronger effect = lower value
[52] = locus YNL183C, strain NPR1, stronger effect = lower value
[53] = locus YNL207W, strain RIO2, stronger effect = lower value
[54] = locus YNL222W, strain SSU72, stronger effect = lower value
[55] = locus YNL307C, strain MCK1 (second series), stronger effect = lower value
[56] = locus YOL078W, strain AVO1, stronger effect = lower value
[57] = locus YOL136C, strain PFK27, stronger effect = lower value
[58] = locus YOR061W, strain CKA2, stronger effect = lower value
[59] = locus YOR119C, strain RIO1, stronger effect = lower value
[60] = locus YOR231W, strain MKK1, stronger effect = lower value
[61] = locus YOR329C, strain SCD5, stronger effect = lower value
[62] = locus YPL031C, strain PHO85, stronger effect = lower value
[63] = locus YPL153C, strain RAD53, stronger effect = lower value
[64] = locus YPL204W, strain HRR25, stronger effect = lower value
[65] = locus YPL209C, strain IPL1, stronger effect = lower value
[66] = locus YPL256C, strain CLN2, stronger effect = lower value
[67] = locus YPR025C, strain CCL1, stronger effect = lower value
[68] = locus YPR106W, strain ISR1, stronger effect = lower value
[69] = locus YPR111W, strain DBF20, stronger effect = lower value
[70] = strain NNK1, stronger effect = lower value
[71] = strain TSCII, stronger effect = lower value

Measured: normalized growth

O=C(Nc1ccc(N2CCOCC2)cc1)c1ccc(-n2cccn2)cc1
inactive: [1] 0.994 | [2] 0.982 | [3] 0.974 | [4] 0.979 | [5] 0.975 | [6] 0.983 | [7] 0.985 | [8] 0.981 | [9] 0.974 | [10] 0.973 | [11] 0.959 | [12] 0.985 | [13] 0.987 | [14] 0.982 | [15] 0.96 | [16] 0.915 | [17] 0.957 | [18] 0.988 | [19] 0.988 | [20] 0.988 | [21] 0.955 | [22] 0.977 | [23] 0.953 | [24] 1.01 | [25] 0.991 | [26] 1.13 | [27] 1.1 | [28] 1.07 | [29] 0.982 | [30] 0.972 | [31] 1 | [32] 0.95 | [33] 0.966 | [34] 0.986 | [35] 0.96 | [36] 1.1 | [37] 0.946 | [38] 0.954 | [39] 0.931 | [40] 0.981 | [41] 1.04 | [42] 0.9 | [43] 0.962 | [44] 0.984 | [45] 0.928 | [46] 0.983 | [47] 0.95 | [48] 0.985 | [49] 0.979 | [50] 0.96 | [51] 0.978 | [52] 1.03 | [53] 0.979 | [54] 0.977 | [55] 0.958 | [56] 0.972 | [57] 0.923 | [58] 0.952 | [59] 1.01 | [60] 0.949 | [61] 0.985 | [62] 0.962 | [63] 0.958 | [64] 0.924 | [65] 0.979 | [66] 1.02 | [67] 0.982 | [68] 0.976 | [69] 0.968 | [70] 0.977 | [71] 0.982

O=C(CCNNC(=O)c1ccncc1)NCc1ccccc1
inactive: locus YAL040C, strain CLN3, stronger effect = lower value 0.999 | locus YCL061C, strain MRC1 (second series), stronger effect = lower value 1 | locus YDR150W, strain NUM1, stronger effect = lower value 0.998 | locus YDR363W, strain ESC2, stronger effect = lower value 0.959 | locus YER002W, strain NOP16, stronger effect = lower value 0.994 | locus YGR229C, strain SMI1, stronger effect = lower value 0.986 | [26] 0.978 | [27] 0.975 | [31] 0.972 | [36] 0.961 | locus YJR075W, strain HOC1, stronger effect = lower value 0.994 | [42] 0.966 | locus YMR263W, strain SAP30, stronger effect = lower value 0.994 | locus YNL153C, strain GIM3, stronger effect = lower value 0.99 | locus YNL175C, strain NOP13, stronger effect = lower value 0.996 | [52] 0.931 | locus YNL197C, strain WHI3, stronger effect = lower value 0.993 | locus YNL224C, strain SQS1, stronger effect = lower value 0.998 | locus YOR083W, strain WHI5 (second series), stronger effect = lower value 1 | [60] 0.97 | locus YPL055C, strain LGE1, stronger effect = lower value 0.987 | locus YPL241C, strain CIN2, stronger effect = lower value 1 | [66] 0.974

O=C(NCc1ccncc1)c1ccc(-n2cccn2)cc1
active: [42] 0.854
inactive: [1] 0.989 | [2] 0.984 | [3] 0.982 | [4] 0.982 | [5] 0.984 | [6] 0.992 | [7] 0.983 | [8] 0.982 | [9] 0.982 | [10] 0.984 | [11] 0.972 | [12] 0.987 | [13] 0.988 | [14] 0.983 | [15] 0.972 | [16] 0.941 | [17] 0.969 | [18] 0.981 | [19] 0.988 | [20] 0.98 | [21] 0.962 | [22] 0.979 | [23] 0.96 | [24] 1 | [25] 0.985 | [26] 1.11 | [27] 1.1 | [28] 1.05 | [29] 0.985 | [30] 0.982 | [31] 0.981 | [32] 0.953 | [33] 0.973 | [34] 0.984 | [35] 0.971 | [36] 1.09 | [37] 0.959 | [38] 0.972 | [39] 0.962 | [40] 0.976 | [41] 1.03 | [43] 0.955 | [44] 0.99 | [45] 0.954 | [46] 0.984 | [47] 0.973 | [48] 0.978 | [49] 0.993 | [50] 0.974 | [51] 0.985 | [52] 1.02 | [53] 0.981 | [54] 0.982 | [55] 0.966 | [56] 0.981 | [57] 0.928 | [58] 0.965 | [59] 1.02 | [60] 0.95 | [61] 0.986 | [62] 0.964 | [63] 0.969 | [64] 0.935 | [65] 0.984 | [66] 1.02 | [67] 0.987 | [68] 0.982 | [69] 0.968 | [70] 0.984 | [71] 0.981
